Bioassay records: PubChem BioAssay, National Center for Advancing Translational Sciences (NCATS)
PLK1 PBD inh = PLK1 (human) polo-box domain binding inhibition; Plk1 PBD binding of FITC phosphopeptide, fluorescence polarization; Potency, µM, most hits filed as inhibitors; 360,000 tested, 2.8% active; note: series mostly up to about 57 µM; nearly all actives have a fitted effect of over 65% in size
TDP1 cell noCPT = qHTS for Inhibitors of human tyrosyl-DNA phosphodiesterase 1 (TDP1): qHTS in cells in absence of CPT; DT40 Tdp1-/- hTDP1 cells, no CPT, ATP luminescence, 48 h; 420,000 tested, 15% active; AID 686978, 2013; Potency, µM (top dose mostly 46.2 µM), most hits filed as inhibitors; note: nearly all actives have a fitted effect of over 55% in size
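No-CPT arm: Tdp1-/-;hTDP1 DT40 cells (400/well) plus compounds, incubated ≥48 hr at 37 °C. Readout CellTiter-Glo luminescence.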
TDP1 cell CPT = DT40-hTDP1 cell growth loss with CPT | chicken DT40 Tdp1-/-;hTDP1 cells + 20 nM CPT, ATP luminescence, 48 h | Potency, µM (highest dose often 46.2 µM), most hits filed as inhibitors | 420,000 tested, 12% active | AID 686979; note: nearly all actives have a fitted effect of over 55% in size
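Cell growth measured by CellTiter-Glo luminescence after a minimum 48 h, 37 C compound exposure with 20 nM CPT in Tdp1-knockout DT40 cells stably expressing hTDP1, seeded 400/well; qHTS titration format.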
VDR inhibitor = inhibitors of human vitamin D receptor. P11473. Potency, µM, most hits filed as inhibitors. 400,000 tested, 0.93% active. VDR-SRC2-3 peptide fluorescence polarization, 2 h
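Inhibition of the VDR/SRC2-3 peptide interaction is quantified by fluorescence polarization. Compounds (23 nl, pintool) incubate with the reagents for 2 hours at ambient room temperature.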
KAT2A inh = blocks human GCN5L2 histone acetyltransferase | Q92830 | GCN5L2 HAT assay, ThioGlo1 CoA-SH fluorescence | Potency, µM (titrated, usually from 58.9 µM), actives largely listed as inhibitors | 390,000 tested, 0.21% active | AID 504327
Target sequence (Q92830 whole entry, looked up): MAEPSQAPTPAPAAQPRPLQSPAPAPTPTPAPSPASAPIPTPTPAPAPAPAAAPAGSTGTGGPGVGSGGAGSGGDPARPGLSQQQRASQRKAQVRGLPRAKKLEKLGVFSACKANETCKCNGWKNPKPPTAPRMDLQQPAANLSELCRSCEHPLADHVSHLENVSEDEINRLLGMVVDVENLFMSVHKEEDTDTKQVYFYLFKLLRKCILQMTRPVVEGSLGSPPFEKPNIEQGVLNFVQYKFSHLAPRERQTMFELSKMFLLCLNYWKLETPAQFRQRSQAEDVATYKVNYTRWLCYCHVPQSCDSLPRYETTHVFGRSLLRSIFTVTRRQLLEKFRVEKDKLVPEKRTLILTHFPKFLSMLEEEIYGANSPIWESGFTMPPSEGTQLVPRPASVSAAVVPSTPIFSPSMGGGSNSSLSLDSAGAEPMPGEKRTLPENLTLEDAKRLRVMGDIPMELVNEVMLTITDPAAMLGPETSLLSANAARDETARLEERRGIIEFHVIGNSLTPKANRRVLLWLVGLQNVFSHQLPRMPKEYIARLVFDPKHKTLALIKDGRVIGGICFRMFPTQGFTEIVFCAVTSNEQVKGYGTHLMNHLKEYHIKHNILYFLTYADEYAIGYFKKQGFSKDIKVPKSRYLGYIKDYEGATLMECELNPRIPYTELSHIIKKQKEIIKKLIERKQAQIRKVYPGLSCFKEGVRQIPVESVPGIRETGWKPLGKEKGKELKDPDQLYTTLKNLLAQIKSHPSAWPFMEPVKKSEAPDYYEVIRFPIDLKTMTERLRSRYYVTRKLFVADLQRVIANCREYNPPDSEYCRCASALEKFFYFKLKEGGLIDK
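GCN5L2 (20 nM) in 50mM HEPES pH 7.5, 0.1mM EDTA, 0.01% Tween-20 preincubated 15 min with compounds at room temperature. Reaction started with H3(1-25) 75uM, acetyl-CoA 70uM, ThioGlo1 50uM; CoA-thiol fluorescence (Ex340/Em540) read at 0 and 20 min.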
TDP1 block = blocks human tyrosyl-DNA phosphodiesterase 1. AID 485290. Potency, µM (highest dose often 130 µM), usual class: inhibitors. recombinant TDP1, AlphaScreen DNA substrate cleavage. Q9NUW8. 350,000 tested, 0.28% active; note: nearly all actives have a fitted effect of over 40% in size
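Here, a 5' biotin and 3' phosphotyrosine-FITC DNA oligonucleotide reports Tdp1 activity: intact substrate bridges AlphaScreen beads, while cleavage leaves a 3' phosphate and drops signal. All incubations at room temperature.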
A number is an active result; – = inactive; ? = inconclusive; · = no result given. Shown are actives, neighbours in structure and some others; about 18% of the full set was active somewhere. Calls come from the whole dose curve; as a rule, active = well fitted curve in the direction sought with a large enough effect; inconclusive = small, poorly fitted or top-dose-only effect, or another doubt; inactive = no such curve, though single readings can be large; an effect the other way counts as inactive or inconclusive.

SMILES	PLK1 PBD inh	TDP1 cell noCPT	TDP1 cell CPT	VDR inhibitor	KAT2A inh	TDP1 block
Cc1ccc(S(=O)(=O)NC(Cc2ccccc2)C(=O)NN)cc1 (centres undefined)	–	–	–	–	–	·
O=C(Nc1cccc(F)c1)c1ccc(-c2ccccc2Cl)o1	–	16.4µM	?	–	–	–
COC(=O)c1ccc2c(c1)C(NC(C)=O)CCc1cc(OC)c(OC)c(OC)c1-2 (centres undefined)	–	0.0206µM	0.0184µM	–	·	·
CC(NC(=O)c1ccco1)c1ccc(-n2ccnc2)cc1 (centres undefined)	–	?	–	–	–	–
CCOC(=O)C1=C(C)N=C2SCCC(=O)N2C1c1ccc(OCc2ccccc2)cc1 (centres undefined)	·	?	–	–	–	·
NC(=O)c1nnn(-c2nonc2N)c1-c1ccc([N+](=O)[O-])cc1	–	?	–	–	–	–
CC1(C(=O)Nc2ccccc2Br)CCN1C(=O)Cc1ccccc1Cl (centres undefined)	–	–	–	·	·	·
O=c1[nH]nc(N/N=C/c2ccc(Cl)cc2Cl)c(=O)[nH]1	24µM	?	?	?	–	–
CCNC(=S)N1CCN(CCN2C(=O)c3cccc4cccc(c34)C2=O)CC1	–	?	–	–	–	–
Cc1cccc(NC2=CC(c3cccc(Br)c3)N(c3cccc(C)c3)C2=O)c1 (centres undefined)	·	8.2µM	?	?	–	–
CC1CCN(C(=S)c2ccc([N+](=O)[O-])cc2)CC1	24µM	?	?	?	–	–
Cc1cccc(NC(=S)N2CCC(NC(=O)c3cccc(F)c3)CC2)c1	–	–	–	–	–	–
O=C(NCc1ccc(Cl)cc1)C1CCCN(c2ncnc3c2nc2n3CCCCC2)C1 (centres undefined)	–	?	?	–	–	–
CCCN1CNc2c(c(=O)[nH]c(=S)n2CCc2cccc(Cl)c2)C1	·	?	?	–	·	–
CCO[C@@H]1OC(C(=O)NCc2nc3ccccc3[nH]2)=C[C@H](c2ccccc2)[C@H]1CCCO	–	?	?	–	–	–
CCC(=O)Nc1nnc(SCc2ccccc2F)s1	–	–	–	–	–	–
Cc1cc(C)cc(S(=O)(=O)c2cnc3ccccc3n2)c1	3.77µM	?	?	39.8µM	–	–
CC1CN(C(=O)CNC(=O)COc2ccccc2)CC(C)O1 (centres undefined)	–	–	–	–	–	–
CN1C(=O)/C(=N\OC(=O)c2cccc3ccccc23)c2ccccc21	?	13µM	12µM	–	–	–
O=C(Nc1ccc(Nc2ccccc2)cc1)c1c(F)c(F)c(F)c(F)c1F	–	6.51µM	6.51µM	–	–	·
COc1cc(-c2cc(OC)c3c(C)oc(C)c3c(=O)c2)ccc1OC(=O)c1ccccc1F	·	21µM	8.2µM	–	–	–
CC(OC(=O)c1nn(C)c(=O)c2ccccc12)C(=O)Nc1ccc(S(N)(=O)=O)cc1 (centres undefined)	–	–	–	–	–	·
O=C(c1cc2cc(Br)ccc2o1)N1CCCCC1	–	21µM	?	–	–	–
CC(C)C(=O)Nc1nnc(NC(=S)Nc2ccccc2)s1	?	?	?	–	–	–
N/C(=N\c1nc2ccccc2o1)NC(=O)c1ccc(F)cc1	–	13µM	13µM	–	–	–
SMILES	PLK1 PBD inh	TDP1 cell noCPT	TDP1 cell CPT	VDR inhibitor	KAT2A inh	TDP1 block
Cc1nc2ccn(Cc3cccs3)c(=O)c2cc1C(=O)Nc1ccccc1	·	?	?	–	–	–
CCNC(=O)C1(C)CCN(C(=O)c2cccc(OC(F)(F)F)c2)C1 (centres undefined)	–	–	–	·	·	·
Cc1ccc([C@H]2C[C@@H](n3cc(COC(=O)c4ccccc4)nn3)[C@H](O)CN2CC2CCCCC2)cc1	–	?	?	·	·	·
CCOC(=O)/C(C#N)=C/c1cc(C)n(-c2ccc(C)cc2)c1C	–	18µM	18µM	–	–	–
COc1ccccc1-c1cnc(C(O)c2ccc(Cl)cc2C)[nH]1 (centres undefined)	–	18µM	?	·	·	·
O=C(/C=C/c1ccco1)Nc1nc(-c2ccccc2)cs1	–	?	–	–	–	–
COc1ccccc1N1CCNC(C)C1=O (centres undefined)	8.44µM	?	?	79.4µM	–	·
O=C(Nc1cccs1)Nc1c(F)c(F)cc(F)c1F	–	–	–	–	–	–
O=[N+]([O-])c1cc([N+](=O)[O-])c(Oc2cc(Cl)ccc2Cl)cc1NC1CCCCCCC1	–	?	18µM	?	–	·
COc1cc(C(=O)NCC(=O)N/N=C/c2ccc(-c3ccc([N+](=O)[O-])cc3)o2)cc(OC)c1OC	–	21µM	?	–	–	–
COc1cccc(C(=O)CC2(O)C(=O)N(Cc3ccccc3)c3ccccc32)c1 (centres undefined)	·	6.5µM	6.5µM	–	–	·
COc1cc(C(C(=O)NC2CCCCC2)N(CCN2CCOCC2)C(=O)C2COc3ccccc3O2)cc(OC)c1OC (centres undefined)	–	–	–	–	–	–
COc1cccc(-c2cnc(C(O)c3ccc(Cl)cc3C)[nH]2)c1 (centres undefined)	–	16µM	23µM	·	·	·
COc1ccc2o/c(=N/NC(=S)Nc3ccccc3)c(C(N)=O)cc2c1	·	·	·	·	–	–
COc1ccc(-n2c3c(cc(-c4nc(-c5ccc(Cl)cc5)cs4)c2=O)C(=O)CC(C)(C)C3)cc1Cl	·	–	–	–	–	–
Cc1cc([N+](C)(C)C)cc(C)c1/C=C/c1ccnc2ccccc12	·	3.2µM	3.5µM	·	·	·
COc1cccc(-c2nnc(SCC(=O)Nc3ccc4c(c3)OCCO4)n2Cc2ccco2)c1	–	?	?	–	–	–
COc1ccc2cc3[n+](cc2c1OC)CCc1cc2c(cc1-3)OCO2	–	2.3µM	3.7µM	–	–	–
COc1ccc(C(=O)OCc2c(-c3ccccc3)ncc3ccccc23)cc1	–	?	16.4µM	–	–	–
CCOC(=O)c1sc(=S)n(CC)c1N	–	?	–	–	–	–
O=C(O)CCCCCNC(=O)OCC1c2ccccc2-c2ccccc21	–	12µM	4.1µM	–	–	·
COc1cccc(C(=O)Nc2nnc(-c3ccc(Cl)cc3)o2)c1	–	10µM	10µM	–	–	·
COc1ccc(Br)cc1CN1CCCC(C(=O)N2CCCCC2)C1 (centres undefined)	–	–	–	–	–	·
